Measurements as given in PubChem BioAssay (EPA / NIEHS).
Active and inactive are the calls of the source. How the source made its calls: active means hit-call score of the fitted dose curve at least 0.9, where 1 is the maximum; inactive means score below 0.9.

Columns and labels:
[1] = ATG_CRE_CIS: Attagene CIS-FACTORIAL HepG2 Assay for human cAMP Responsive Element (CRE) binding protein 3 (AID 2282926); settings: HepG2 CRE cis-reporter, Attagene multiplexed mRNA; actives raise or lower the signal
How it was run: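 HepG2 cells transiently transfected with a multiplexed reporter library (CRE-driven unit among them) were dosed for 24 h. Reporter mRNA was quantified by RT-PCR, fluorescent labelling, HpaI digestion and capillary electrophoresis, with bidirectional fitting against DMSO baseline.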

[2] = molecular target: CCAAT/enhancer-binding protein beta (Homo sapiens) (UniProt P17676); experiment: ATG_C_EBP_CIS: Attagene CIS-FACTORIAL HepG2 Assay for human CCAAT/Enhancer Binding Protein (C/EBP) beta (AID 2282927); settings: HepG2 Attagene cis-factorial transcription factor reporter; actives raise or lower the signal
How it was run: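 RT-PCR/capillary electrophoresis fluorescence of reporter mRNA, 24 h post-dose, in HepG2 cells carrying transfected cis-promoter reporter units. Bidirectional curve fitting against DMSO baseline captures gain or loss of signal.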

[3] = ATG_CMV_CIS: Attagene CIS-FACTORIAL HepG2 Assay for human CMV (Internal Marker) (AID 2282928); settings: HepG2 CMV promoter reporter, transcription factor profiling; actives raise or lower the signal;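 further: endpoint acts as a background internal control marker rather than a target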
How it was run: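 Endogenous transcription factor activity read in HepG2 via transfected cis-promoter reporter units. After 24 h dosing, reporter mRNA measured by RT-PCR/capillary electrophoresis; gain or loss of signal fit relative to DMSO.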

[4] = ATG_DR4_LXR_CIS: Attagene CIS-FACTORIAL HepG2 Assay for human Liver X Receptor (LXR), DR4 submotif (AID 2282929); settings: HepG2 Attagene DR4 cis-reporter, mRNA transcription; actives raise or lower the signal
How it was run: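 HepG2, transient MRTU transfection, cis-element (DR4) promoter; 24 h compound exposure; total RNA → oligo(dT) RT → PCR → 6-FAM primer extension → HpaI cut → CE. Gain/loss vs DMSO, bidirectional fit.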

[5] = molecular target: Aryl hydrocarbon receptor (Homo sapiens) (UniProt P35869); experiment: ATG_Ahr_CIS: Attagene CIS-FACTORIAL HepG2 Assay for human Aryl Hydrocarbon Receptor (Ahr) (AID 2282930); settings: HepG2 AhR cis-factorial reporter transcription; actives raise or lower the signal
How it was run: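 HepG2 cells transiently transfected with cis-element-driven multiplexed reporter transcription units; endogenous transcription factor activity measured as reporter mRNA 24 h after dosing. RT-PCR, 6-FAM labelling, HpaI digestion, capillary electrophoresis; bidirectional fitting versus DMSO baseline.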

[6] = ATG_AP_1_CIS: Attagene CIS-FACTORIAL HepG2 Assay for human Activator Protein 1 (AP-1) (AID 2282931); settings: HepG2 Attagene cis-factorial AP-1 reporter mRNA; actives raise or lower the signal
How it was run: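 Transient MRTU transfection of HepG2 → 24 h chemical treatment → RNA isolation, RT-PCR, 6-FAM labelling, HpaI digest → capillary electrophoresis. Fit: bidirectional, DMSO negative control.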

[7] = ATG_AP_2_CIS: Attagene CIS-FACTORIAL HepG2 Assay for human Activator Protein 2 (AP-2) (AID 2282932); settings: HepG2 AP-2 cis-reporter, Attagene transcription factor profiling; actives raise or lower the signal
How it was run: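 Bidirectional curve fitting against DMSO was applied to reporter mRNA signals from HepG2 cells 24 h after dosing. Cis-promoter reporter units, transiently transfected, were read by RT-PCR plus capillary electrophoresis.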

[8] = ATG_BRE_CIS: Attagene CIS-FACTORIAL HepG2 Assay for human Bone Morphogenetic Protein (BMP) Response Element (BRE) (AID 2282933); settings: HepG2 BMP response element reporter, Attagene transcription factor profiling; actives raise or lower the signal
How it was run: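 Read-out: reporter mRNA induction quantified by RT-PCR and capillary electrophoresis after 24 h chemical exposure of transfected HepG2 cells. Endogenous factor activity on the BMP response element; gain or loss fitted against DMSO baseline.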

[9] = molecular target: Transcription factor E2F1 (Homo sapiens) (UniProt Q01094); experiment: ATG_E2F_CIS: Attagene CIS-FACTORIAL HepG2 Assay for human E2F Transcription Factor 1 (AID 2282935); settings: HepG2 Attagene cis-reporter, E2F reporter RNA transcripts; actives raise or lower the signal
How it was run: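 Multiplexed cis-reporter assay: HepG2, transient transfection, 24 h dosing, mRNA quantitation by labeled RT-PCR and CE.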

[10] = ATG_E_Box_CIS: Attagene CIS-FACTORIAL HepG2 Assay for human Enhancer Box (E-box) (AID 2282936); settings: HepG2 E-box cis-reporter transcription, actives raise or lower the signal
How it was run: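 Multiplexed CIS reporter system in transiently transfected HepG2 cells measures native transcription factor activity. Reporter RNA after 24 h exposure is profiled by RT-PCR-capillary electrophoresis.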

[11] = ATG_EGR_CIS: Attagene CIS-FACTORIAL HepG2 Assay for human Early Growth Response 1 (EGR1) (AID 2282938); settings: HepG2 Attagene CIS-FACTORIAL EGR reporter mRNA; actives raise or lower the signal
How it was run: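 Transient transfection of human HepG2 with multiple cis-regulated reporter units, chemical exposure 24 h, total RNA isolated. Reverse transcription, PCR, fluorescent labelling and capillary electrophoresis quantify reporter transcripts; activity fitted bidirectionally against DMSO.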

[12] = ATG_M_19_CIS: Attagene CIS-FACTORIAL HepG2 Assay for M19 Transcription Factor (Internal Marker) (AID 2282939); settings: HepG2 Attagene CIS-FACTORIAL M19 internal marker reporter; actives raise or lower the signal
How it was run: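 Readout: fluorescent reporter-transcript fragments by capillary electrophoresis after RT-PCR. Human HepG2 liver cells carried transfected MRTU constructs reporting endogenous transcription-factor activity; exposure 24 h. Gain or loss of signal fitted relative to DMSO.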

[13] = ATG_ERE_CIS: Attagene CIS-FACTORIAL HepG2 Assay for Estrogen Response Element (ERE) (AID 2282940); settings: HepG2 ERE cis-reporter, Attagene RNA transcript; actives raise or lower the signal
How it was run: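 Readout: reporter mRNA induction by RT-PCR, FAM-labelled primer extension, HpaI digestion and capillary electrophoresis, 24 h after dosing transfected HepG2 cells. Endogenous transcription factors act on cis-element-regulated reporters. Gain or loss fitted against DMSO.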

[14] = ATG_Ets_CIS: Attagene CIS-FACTORIAL HepG2 Assay for human Erythroblast Transformation Specific (ETS) (AID 2282941); settings: HepG2 ETS cis-reporter transcription, actives raise or lower the signal
How it was run: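 Steps: transfect HepG2 with multiple reporter units; treat compound 24 h; isolate RNA, DNase-treat, reverse-transcribe; PCR-amplify, label with 6-FAM, digest with HpaI; separate by capillary electrophoresis. Activity fitted both directions versus DMSO.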

[15] = molecular target: Hepatocyte nuclear factor 3-beta (Homo sapiens) (UniProt Q9Y261); experiment: ATG_FoxA2_CIS: Attagene CIS-FACTORIAL HepG2 Assay for human Forkhead box A2 (FOXA2) (AID 2282942); settings: HepG2 cis-reporter transcription factor activity, 24 h; actives raise or lower the signal
How it was run: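 Transient MRTU transfection of HepG2 liver cells; 24 h treatment; total RNA → oligo(dT) RT → PCR → FAM primer extension → HpaI cut → CE. Bidirectional fit vs DMSO.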

[16] = ATG_FoxO_CIS: Attagene CIS-FACTORIAL HepG2 Assay for human Forkhead box O (FoxO) (AID 2282943); settings: HepG2 Attagene cis-reporter, FoxO element, mRNA; actives raise or lower the signal
How it was run: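 HepG2 cells transiently transfected with cis-promoter-driven multiple reporter transcription units; 24 h after chemical dosing, reporter mRNA quantified by RT-PCR, fluorescent primer extension, HpaI digestion and capillary electrophoresis. Bidirectional fitting versus DMSO baseline.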

[17] = ATG_GATA_CIS: Attagene CIS-FACTORIAL HepG2 Assay for human GATA Binding Protein (AID 2282944); settings: HepG2 GATA cis-element reporter, Attagene multiplex mRNA; actives raise or lower the signal
How it was run: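 Read-out: fluorescent reporter mRNA fragments resolved by capillary electrophoresis after RT-PCR. Human liver HepG2 cells carried transiently transfected cis-regulated reporter constructs; chemicals incubated 24 h; gain or loss of signal fitted relative to DMSO.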

[18] = ATG_GLI_CIS: Attagene CIS-FACTORIAL HepG2 Assay for human Zinc Finger Protein GLI1 (AID 2282945); settings: HepG2, Attagene cis-factorial reporter mRNA, GLI element; actives raise or lower the signal
How it was run: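 HepG2 cells transiently transfected with cis-promoter multiplexed reporter units report endogenous transcription factor activity. After 24 h chemical exposure, reporter mRNA was quantified by RT-PCR, 6-FAM labelling, HpaI digestion and capillary electrophoresis, with bidirectional fitting against DMSO.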

[19] = ATG_M_61_CIS: Attagene CIS-FACTORIAL HepG2 Assay for M61 Transcription Factor (Internal Marker) (AID 2282937); settings: HepG2 Attagene CIS-FACTORIAL M61 internal marker reporter; actives raise or lower the signal
How it was run: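 Human liver HepG2, transient MRTU transfection (cis promoter elements), 24 h compound. Total RNA → oligo(dT) RT → PCR → FAM label → HpaI → CE. Internal background marker; bidirectional fitting, DMSO = baseline.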

Measured: outcome

Sequence of Aryl hydrocarbon receptor (Homo sapiens) (P35869 whole entry, looked up): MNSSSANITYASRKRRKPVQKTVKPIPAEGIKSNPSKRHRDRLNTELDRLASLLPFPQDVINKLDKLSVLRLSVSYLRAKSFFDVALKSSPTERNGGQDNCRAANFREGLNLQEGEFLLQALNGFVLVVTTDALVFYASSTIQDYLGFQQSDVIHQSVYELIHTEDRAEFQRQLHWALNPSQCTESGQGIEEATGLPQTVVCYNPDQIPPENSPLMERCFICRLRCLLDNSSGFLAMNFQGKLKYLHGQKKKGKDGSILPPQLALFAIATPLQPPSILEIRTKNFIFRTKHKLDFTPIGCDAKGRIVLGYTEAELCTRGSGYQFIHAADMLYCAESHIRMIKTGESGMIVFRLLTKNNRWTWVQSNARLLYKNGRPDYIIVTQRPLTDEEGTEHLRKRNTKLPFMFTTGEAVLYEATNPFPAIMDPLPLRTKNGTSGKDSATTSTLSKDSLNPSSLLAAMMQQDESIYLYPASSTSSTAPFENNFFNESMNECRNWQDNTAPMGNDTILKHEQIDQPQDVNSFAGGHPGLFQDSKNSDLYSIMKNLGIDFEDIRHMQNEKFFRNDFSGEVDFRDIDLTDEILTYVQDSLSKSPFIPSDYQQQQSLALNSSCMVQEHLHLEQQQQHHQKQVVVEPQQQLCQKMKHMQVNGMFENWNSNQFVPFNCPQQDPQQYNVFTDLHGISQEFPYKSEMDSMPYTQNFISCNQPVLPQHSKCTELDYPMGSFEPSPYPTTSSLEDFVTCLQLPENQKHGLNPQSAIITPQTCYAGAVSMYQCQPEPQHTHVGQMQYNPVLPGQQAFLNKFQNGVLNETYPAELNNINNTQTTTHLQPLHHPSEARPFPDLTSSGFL
Sequence of Hepatocyte nuclear factor 3-beta (Homo sapiens) (Q9Y261 whole entry, looked up): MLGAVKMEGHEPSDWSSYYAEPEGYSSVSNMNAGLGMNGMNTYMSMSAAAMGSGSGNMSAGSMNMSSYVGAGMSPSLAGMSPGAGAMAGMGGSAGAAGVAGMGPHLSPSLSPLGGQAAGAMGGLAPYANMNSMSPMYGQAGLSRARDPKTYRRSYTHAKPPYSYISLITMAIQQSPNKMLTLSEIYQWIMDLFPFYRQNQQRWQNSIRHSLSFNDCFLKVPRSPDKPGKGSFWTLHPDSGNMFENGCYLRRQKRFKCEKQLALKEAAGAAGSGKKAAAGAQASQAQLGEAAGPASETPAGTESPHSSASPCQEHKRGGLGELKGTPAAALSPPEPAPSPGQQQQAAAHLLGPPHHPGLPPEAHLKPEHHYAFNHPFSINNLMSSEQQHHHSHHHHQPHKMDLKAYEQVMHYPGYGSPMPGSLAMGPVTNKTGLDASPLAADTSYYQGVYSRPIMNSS
Sequence of CCAAT/enhancer-binding protein beta (Homo sapiens) (P17676 whole entry, looked up): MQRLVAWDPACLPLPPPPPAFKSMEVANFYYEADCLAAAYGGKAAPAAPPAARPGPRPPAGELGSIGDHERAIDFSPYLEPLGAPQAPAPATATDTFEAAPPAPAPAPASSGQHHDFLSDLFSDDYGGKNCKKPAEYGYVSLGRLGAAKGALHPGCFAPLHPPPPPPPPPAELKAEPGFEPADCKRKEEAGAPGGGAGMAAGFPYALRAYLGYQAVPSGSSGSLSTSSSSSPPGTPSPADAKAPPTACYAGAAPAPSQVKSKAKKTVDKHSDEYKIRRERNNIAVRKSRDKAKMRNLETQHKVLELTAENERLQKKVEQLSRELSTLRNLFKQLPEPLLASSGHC
Sequence of Transcription factor E2F1 (Homo sapiens) (Q01094 whole entry, looked up): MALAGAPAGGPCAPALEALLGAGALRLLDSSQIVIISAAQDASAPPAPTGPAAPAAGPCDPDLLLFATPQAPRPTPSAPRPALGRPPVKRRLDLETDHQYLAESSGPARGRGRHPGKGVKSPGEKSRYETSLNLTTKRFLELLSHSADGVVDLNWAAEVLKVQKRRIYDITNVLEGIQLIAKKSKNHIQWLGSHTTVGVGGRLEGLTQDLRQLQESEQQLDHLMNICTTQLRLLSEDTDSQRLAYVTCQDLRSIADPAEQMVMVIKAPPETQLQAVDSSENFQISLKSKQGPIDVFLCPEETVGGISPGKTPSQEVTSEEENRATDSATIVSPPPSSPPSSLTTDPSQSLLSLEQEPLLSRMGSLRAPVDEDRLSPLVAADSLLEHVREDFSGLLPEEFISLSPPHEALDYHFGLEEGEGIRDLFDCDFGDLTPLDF

CCCCN
not listed: [19]
inactive: all other assays above

CC1CCC(C(C)(C)O)CC1 (stereo not given)
not listed: [13]
inactive: all other assays above

CC(C)(C#N)c1cc(Cn2cncn2)cc(C(C)(C)C#N)c1
not listed: [12] | [13]
inactive: all other assays above

ClCCCl
not listed: [12] | [17] | [18]
inactive: all other assays above

C=C(C)C(=O)OCCOC(=O)CC(C)=O
not listed: [13] | [15]
inactive: all other assays above

CC(CCO)CCCC(C)(C)O (stereo not given)
not listed: [13]
inactive: all other assays above

NNc1nc(-c2ccc(N)cc2)cs1
not listed: [12] | [14] | [15]
inactive: all other assays above
